Results on 27 compounds are retold here after PubChem BioAssay (NCATS).

Several values for one entry are separate records, joined by “and”; a condition that tells them apart may be missing. Identical values can stand only once. Inconclusive results are not listed. Activity calls are given as the source filed them. Unless noted, the call rests on the fitted dose curve; in most records, active means well fitted curve in the direction sought with a large enough effect; inconclusive means small, poorly fitted or top-dose-only effect, or another doubt; inactive means no such curve, though single readings can be large; an effect the other way counts as inactive or inconclusive.

In experiment [1] the target is Calcium and integrin-binding protein 1 (Homo sapiens) (UniProt Q99828). Kind of experiment: Primary qHTS for Identification of Calcium Integrin Binding Protein 1 (CIB1) Competitor (AID 1508620).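 Further: GST tagged CIB1 binding a fluorescein labelled alphaIIb integrin peptide tracer; top concentration of the series differs between compounds.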 A digest of the protocol:
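CIB1-GST (1 uM final) and compound incubated 15 min at room temperature before adding FITC-alphaIIb peptide tracer (100 nM final). Competition for binding read by fluorescence polarization (ex 480, em 540) after another 15 min at room temperature.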
On the technique in general: Quantitative high-throughput screening tests each substance at several concentrations.

Experiment [2] has as its target Cytochrome P450 2D6 (Homo sapiens) (UniProt P10635). Kind of experiment: Cytochrome P450 family 2 subfamily D member 6 (CYP2D6) small molecule antagonists: luciferase biochemical (cell-free) qHTS assay (AID 1645840; active means well fitted curve in the direction sought with a large enough effect in the repeat runs; an effect the other way counts as inactive or inconclusive; further: nearly all actives have a fitted effect of over 55% in size; further: potency means the concentration at half of the fitted maximal effect). A digest of the protocol:
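P450-Glo CYP2D6 system: proluciferin substrate converted by enzyme to luciferin, read by luminescence proportional to activity. Enzyme-substrate mix with compound 10 min at room temperature, then NADPH regeneration 1 h before detection reagent.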

Experiment [3] has as its target Cytochrome P450 2C9 (Homo sapiens) (UniProt P11712). The experiment can be described thus: Cytochrome P450 family 2 subfamily C member 9 (CYP2C9) small molecule antagonists: luciferase biochemical (cell-free) qHTS assay (AID 1645842; active means well fitted curve in the direction sought with a large enough effect in the repeat runs; an effect the other way counts as inactive or inconclusive; further: nearly all actives have a fitted effect of over 55% in size; further: potency means the concentration at half of the fitted maximal effect). In a few lines: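 P450-Glo CYP2C9 system: proluciferin substrate with enzyme in mix containing 0.4% BSA, 10 min at room temperature, then NADPH regeneration solution added and incubated 1 h at 37C. Detection reagent stopped reaction; luminescence read after 20 min as RLU.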

Experiment [4] can be described thus: Primary qHTS for inhibitors of nuclear receptor binding SET domain protein 2 (NSD2) in an isogenic RCH-ACV NSD2 p.E1099K mutant (9B) (AID 1645876). Further: nearly all actives have a fitted effect of over 70% in size. Further: potency means the concentration at half of the fitted maximal effect.
The target of experiment [5] is N-terminal Xaa-Pro-Lys N-methyltransferase 1 (Homo sapiens) (UniProt Q9BV86). The experiment can be described thus: Confirmatory qHTS for Inhibitors of N-terminal methyltransferase 1 (NTMT1): MTaseGlo Assay (AID 1645874). Further: potency means the concentration at half of the fitted maximal effect; nearly all actives have a fitted effect of over 65% in size. In a few lines:
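Enzyme mix (125 nM NTMT1, 100 uM SAM) + compound, 15 min RT; + 1 uM SPKRIA, 30 min RT, dark; MTase-Glo reagent 30 min, detection solution 30 min; luminescence. % inhibition vs no-enzyme/DMSO controls, 4-parameter Hill fit.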

Calcium and integrin-binding protein 1 (Homo sapiens), sequence (Q99828 whole entry, looked up): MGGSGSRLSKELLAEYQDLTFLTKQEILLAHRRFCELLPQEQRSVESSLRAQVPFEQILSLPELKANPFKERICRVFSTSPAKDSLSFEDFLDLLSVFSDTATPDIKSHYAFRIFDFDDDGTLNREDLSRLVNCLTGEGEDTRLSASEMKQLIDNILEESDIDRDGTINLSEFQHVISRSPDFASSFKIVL
Cytochrome P450 2D6 (Homo sapiens), sequence (P10635 whole entry, looked up): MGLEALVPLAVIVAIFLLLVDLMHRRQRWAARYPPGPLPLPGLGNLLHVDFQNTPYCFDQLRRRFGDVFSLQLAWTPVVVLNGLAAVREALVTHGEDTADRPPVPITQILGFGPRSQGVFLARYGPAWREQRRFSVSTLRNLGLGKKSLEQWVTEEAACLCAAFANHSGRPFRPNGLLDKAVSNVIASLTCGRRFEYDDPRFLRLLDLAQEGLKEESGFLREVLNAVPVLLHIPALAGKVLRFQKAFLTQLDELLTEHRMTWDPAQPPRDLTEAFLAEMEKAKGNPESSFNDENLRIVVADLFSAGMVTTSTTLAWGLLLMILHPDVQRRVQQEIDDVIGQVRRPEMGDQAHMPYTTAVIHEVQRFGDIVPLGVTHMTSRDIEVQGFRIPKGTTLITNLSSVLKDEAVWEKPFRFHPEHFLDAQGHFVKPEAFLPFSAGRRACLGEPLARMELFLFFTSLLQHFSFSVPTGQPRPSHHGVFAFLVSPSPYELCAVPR
Cytochrome P450 2C9 (Homo sapiens), sequence (P11712 whole entry, looked up): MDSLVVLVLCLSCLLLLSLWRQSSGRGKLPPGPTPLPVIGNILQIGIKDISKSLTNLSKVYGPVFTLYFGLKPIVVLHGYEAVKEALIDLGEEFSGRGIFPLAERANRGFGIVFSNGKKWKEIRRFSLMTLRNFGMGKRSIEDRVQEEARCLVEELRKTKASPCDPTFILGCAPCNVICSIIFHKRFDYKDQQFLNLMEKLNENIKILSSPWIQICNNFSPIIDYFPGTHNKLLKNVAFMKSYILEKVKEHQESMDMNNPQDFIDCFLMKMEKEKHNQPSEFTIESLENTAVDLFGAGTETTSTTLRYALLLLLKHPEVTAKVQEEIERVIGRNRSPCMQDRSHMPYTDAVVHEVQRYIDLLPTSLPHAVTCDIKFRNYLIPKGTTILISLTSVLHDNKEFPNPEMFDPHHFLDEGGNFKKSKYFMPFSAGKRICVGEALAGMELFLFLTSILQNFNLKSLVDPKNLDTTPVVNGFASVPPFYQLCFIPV
N-terminal Xaa-Pro-Lys N-methyltransferase 1 (Homo sapiens), sequence (Q9BV86 whole entry, looked up): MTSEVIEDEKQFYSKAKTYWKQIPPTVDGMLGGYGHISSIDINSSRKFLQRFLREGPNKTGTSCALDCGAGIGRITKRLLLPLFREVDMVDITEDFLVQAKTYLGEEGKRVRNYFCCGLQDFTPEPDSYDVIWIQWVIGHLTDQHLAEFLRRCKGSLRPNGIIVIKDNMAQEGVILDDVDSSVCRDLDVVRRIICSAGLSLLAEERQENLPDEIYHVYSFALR

On to `COc1ccc(CCO[C@@H]2CCCC[C@H]2N2CC[C@@H](O)C2)cc1OC`, for which the Potency entry in experiment [1], in experiment [3] and in experiment [4] was “inactive” in each case. The Potency in experiment [2] is 10.7 µM (active).
Regarding `COc1ccc(-c2ccc(-c3cn(C(=O)N4CCCCC4c4ccccc4)nn3)cc2)cc1` (centres undefined), the Potency result in experiment [1], in experiment [2] and in experiment [4] was “inactive” throughout. For the same compound, in experiment [3], the Potency is 2.13 µM (active).
As to `CCCCCCOc1cc2c(cc1N(C)c1ncc(C(=O)O)cn1)C(C)(C)CCC2(C)C`, the Potency entry in experiment [1], in experiment [3] and in experiment [4] was “inactive” in each case. Further, the Potency in experiment [2] is 10.7 µM (active).
On to `CCS(=O)(=O)N1CCN(c2ccc(Nc3ncc(C(N)=O)c(NC4CC4)n3)cc2)CC1`, for which the Potency result in experiment [1] and in experiment [2] was “inactive” throughout. Moreover, the Potency is 19 µM (active) in experiment [3]; 230 nM (active) and 417 nM (active) in experiment [4].
With `O=C(c1cccc(Cl)c1F)N1CCN(Cc2cccc(Nc3nccs3)n2)CC1`, the Potency entry in experiment [1] is “inactive”. In addition, the values for the Potency in experiment [2], in experiment [3] and in experiment [4] were 1.69 µM (active), 3.38 µM (active) and 0.817 µM (active), respectively.
Regarding `COc1cc2c(NC3CCN(CC4CCCCC4)CC3)nc(N3CCCN(C(C)C)CC3)nc2cc1OCCCN1CCCCC1`, the Potency result in experiment [1] and in experiment [3] was “inactive” each time. Further, the Potency in experiment [2] was 12 µM (active); in experiment [5], 34.5 µM (active); in experiment [4], 2.58 µM (active) and 5.25 µM (active).
`CC(C)S(=O)(=O)N[C@H]1CCOC[C@@H]1c1ccc(-c2ccc(C#N)s2)cc1`: the Potency entry in experiment [1] and in experiment [4] was “inactive” in each case. Further, the Potency was 10.7 µM (active) in experiment [2] and 0.213 µM (active) in experiment [3].
For the compound `N#CC(c1ccnc(OCc2ccc(CN3CCOCC3)cc2)n1)c1nc2ccccc2s1` (centres undefined), the Potency result in experiment [1], in experiment [2] and in experiment [4] was “inactive” in each case. Besides, the Potency in experiment [3] is 10.7 µM (active).
With `COC(=O)CC1CC(c2ccc(O)cc2)=NO1` (centres undefined), the Potency entry in experiment [1], in experiment [2], in experiment [3] and in experiment [4] was “inactive” each time.
`O=C(NCc1ccccn1)Nc1nnc(-c2ccco2)o1`: the Potency entry in experiment [1], in experiment [2], in experiment [3] and in experiment [4] was “inactive” each time.
As to `O=C(CC(c1ccccc1)c1ccccc1)N1CCN(C(c2ccccc2)c2ccccc2)CC1`, the Potency result in experiment [1] and in experiment [2] was “inactive” each time. In addition, the figures for the Potency in experiment [3] and in experiment [4] were 4.77 µM (active) and 7.28 µM (active), respectively.
Consider `CN1CCC(Nc2nc(Nc3ccc(Oc4ccccc4)cc3)c3c(=O)[nH]cc(Br)c3n2)CC1`, for which the Potency entry in experiment [1] was “inactive”. The figures for the Potency in experiment [2], in experiment [3] and in experiment [4] were 5.35 µM (active), 16.9 µM (active) and 1.83 µM (active), respectively.
In the case of `C=CC(=O)Nc1cccc(CN2C(=O)N(c3c(Cl)c(OC)cc(OC)c3Cl)Cc3cnc(NCCCCN(CC)CC)nc32)c1`, the Potency result in experiment [1] is “inactive”. Moreover, the Potency in experiment [2] was 21.3 µM (active); in experiment [3], 8.49 µM (active); in experiment [4], 2.05 µM (active).
For the compound `COc1c(Nc2ncc(Cl)c(N[C@H]3[C@@H](C(N)=O)[C@@H]4C=C[C@H]3C4)n2)ccc2c1CC[C@@H](N1CCOCC1)CC2`, the Potency entry in experiment [1] was “inactive”. In addition, the Potency in experiment [2] was 19 µM (active); in experiment [3], 6.01 µM (active); in experiment [4], 3.25 µM (active).
The matching figures for `CN1CCc2nc(C(=O)N[C@@H]3C[C@@H](C(=O)N(C)C)CC[C@@H]3NC(=O)C(=O)Nc3ccc(Cl)cn3)sc2C1`: “inactive”, “inactive”, “inactive” and “inactive”.
The corresponding values for `COc1ccc2[nH]c3c(-c4cccc5ccccc45)nccc3c2c1` are “inactive”, 0.0151 µM (active), 1.51 µM (active) and 0.916 µM (active).
The matching figures for `CN(c1ccccc1CNc1nc(Nc2ccc3c(c2)CC(=O)N3)ncc1C(F)(F)F)S(C)(=O)=O`: “inactive”, 23.9 µM (active), 1.51 µM (active) and 1.29 µM (active).
In the case of `O=C(CCc1nnc2n(Cc3ccc(Cl)cc3)c(=O)c3ccccc3n12)NCCC1=CCCCC1`, the Potency result in experiment [1] and in experiment [4] was “inactive” each time. Further, the Potency in experiment [2] was 7.56 µM (active); in experiment [3], 4.77 µM (active).
With `Cc1cc(C)c(Nc2ccnc(Nc3ccc(C#N)cc3)n2)c(C)c1`, in experiment [1], the Potency entry was “inactive”. The Potency was 10.7 µM (active) in experiment [2], 3.79 µM (active) in experiment [3] and 4.09 µM (active) in experiment [4].
`Cc1ccc(C)c(OCCn2cc(C(=O)O)c3ccccc32)c1`: the Potency result in experiment [1], in experiment [2] and in experiment [4] was “inactive” in each case. Moreover, the Potency in experiment [3] was 13.5 µM (active).
For the compound `COC(=O)CCSCc1ccc(-c2onc(C)c2NC(=O)OC(C)c2ccccc2Cl)cc1` (centres undefined), the Potency entry in experiment [1] and in experiment [4] was “inactive” each time. The values for the Potency in experiment [2] and in experiment [3] were 2.68 µM (active) and 1.51 µM (active), respectively.
With `CCC(COC)n1nnc2c(Nc3ccc(OC)cc3C)nc(C)cc21` (centres undefined), the Potency result in experiment [1] and in experiment [4] was “inactive” in each case. Moreover, the figures for the Potency in experiment [2] and in experiment [3] were 10.7 µM (active) and 7.56 µM (active), respectively.
As to `CC(NC(=O)C(O)C(C)C)C(=O)NC1C(=O)N(C)CCc2ccccc21` (centres undefined), the Potency result in experiment [1], in experiment [2], in experiment [3] and in experiment [4] was “inactive” throughout.
As for `CCOC(=O)c1cc(C#N)c(N2CCC(C(=O)NS(=O)(=O)Cc3ccccc3)CC2)nc1C`, the Potency entry in experiment [1], in experiment [2] and in experiment [4] was “inactive” in each case. Besides, the Potency in experiment [3] was 2.68 µM (active).
For `Cc1[nH]c2ccccc2c1C1=C(NCCc2ccc(F)cc2)C(=O)N(C)C1=O`, the Potency result in experiment [1] is “inactive”. Further, the Potency in experiment [2] is 4.25 µM (active); in experiment [3], 0.379 µM (active); in experiment [4], 6.49 µM (active).
Turning to `Cc1c[nH]c2nccc(Oc3c(F)cc(Nc4cc(Cl)nc(N)n4)cc3F)c12`, the Potency entry in experiment [1] is “inactive”. The Potency was 6.74 µM (active) in experiment [2], 15.1 µM (active) in experiment [3] and 0.728 µM (active) in experiment [4].
As to `CC(C)CCC(=O)CC1c2ccccc2C(=O)N1c1ccc2ccc(Cl)nc2n1` (centres undefined), the Potency entry in experiment [1], in experiment [2] and in experiment [4] was “inactive” each time. In experiment [3], the Potency is 1.51 µM (active).
